Reference: the antibiotic and cytotoxicity screens of Wong et al. (2023)
The whole screen tested about 39,000 compounds, of which about 500 (1.3%) were called active. Only a selection was taken, and actives are over-represented in it overall.

test system: S. aureus RN4220; assay: growth inhibition call (relative growth <= 0.2); conditions: 50 µM

Question: `Cc1ccc(S(=O)(=O)Nc2ccc3c(c2)C(=O)N([C@H](C)CO)C[C@@H](C)[C@@H](CN(C)C(=O)CCC(F)(F)F)OCCCC[C@H](C)O3)cc1` was tested. Which growth inhibition call did it give?
Answer: inactive

Question: With `CN[C@@H](C)C(=O)N[C@H]1CN(C(=O)CC(C)C)CC[C@H]2CC[C@@H](C(=O)NC(c3ccccc3)c3ccccc3)N2C1=O` as the compound, how does the growth inhibition call read?
Answer: inactive

Question: For `CC1(C)Cc2c(-c3ccccc3)c(-c3ccc(Cl)cc3)c(CC(=O)O)n2C1`, which growth inhibition call is on record?
Answer: active

Question: `CCn1cc(C(=O)O)c(=O)c2cc(F)c(N3CCN(C)CC3)cc21.CS(=O)(=O)O` was tested. Which growth inhibition call did it give?
Answer: active

Question: `Cc1cc(C)c(-c2ccc(NC(=O)[C@H](Cc3ccc(C(=O)NCCS(=O)(=O)O)cc3)c3ccc(-c4ccc(C(C)(C)C)cc4)cc3)cc2)c(C)c1` was tested. Which growth inhibition call did it give?
Answer: inactive

Question: With `CCCCCCC#C[Si](O[C@H](c1ccccc1)c1cn(Cc2cccc(Cl)c2)nn1)(C(C)C)C(C)C` as the compound, how does the growth inhibition call read?
Answer: inactive

Question: Which growth inhibition call does the source give for `COc1ccc(S(=O)(=O)N2C[C@@H](O)COC[C@H]3O[C@@H](CC(=O)N[C@H]4CCN(Cc5ccccc5)C4)CC[C@@H]32)cc1` here?
Answer: inactive

Question: For `C[C@H](CO)N1C[C@H](C)[C@@H](CN(C)Cc2ccc(-c3ccccc3)cc2)Oc2c(NC(=O)Nc3ccc(C(F)(F)F)cc3)cccc2C1=O`, which growth inhibition call is on record?
Answer: inactive

Question: Which growth inhibition call does the source give for `COc1c(C)cc(-c2cc3c(c(CCc4ccccc4)n2)[Si](C(C)C)(C(C)C)O[C@H]3c2ccccc2)cc1C` here?
Answer: active

Question: With `NCc1ccccc1CC(=O)NC1C(=O)N2C(C(=O)O)=C(CSc3nnnn3CC(=O)O)CSC12` (stereo not drawn) as the compound, how does the growth inhibition call read?
Answer: active

Question: Which growth inhibition call does the source give for `Cc1cccc(N2C[C@@H](CN)OC2=O)c1` here?
Answer: inactive

Question: For `C[C@H]1CN([C@@H](C)CO)C(=O)Cc2cc(NS(=O)(=O)c3cn(C)cn3)ccc2O[C@@H]1CN(C)S(C)(=O)=O`, which growth inhibition call is on record?
Answer: inactive

Question: With `NCc1nc(CCc2ccccc2)cs1` as the compound, how does the growth inhibition call read?
Answer: inactive

Question: With `C[C@@H]1CN([C@@H](C)CO)C(=O)c2cccc(NC(=O)Nc3ccc4c(c3)OCO4)c2O[C@@H]1CN(C)S(C)(=O)=O` as the compound, how does the growth inhibition call read?
Answer: inactive

Question: `O=C(O)c1ccccc1-c1ccco1` was tested. Which growth inhibition call did it give?
Answer: inactive

Question: How did the growth inhibition call turn out when `CCOC(=O)CNC(=O)c1cc(C)on1` was run?
Answer: inactive

Question: For `C[C@@H]1CN([C@@H](C)CO)C(=O)c2cc(NC(=O)Nc3ccc(C(F)(F)F)cc3)ccc2O[C@@H](C)CCCCO[C@H]1CN(C)C(=O)C1CCCCC1`, which growth inhibition call is on record?
Answer: inactive

Question: `C[C@H]1COc2c(C3(N)CC3)c(F)cc3c(=O)c(C(=O)O)cn1c23` was tested. Which growth inhibition call did it give?
Answer: active

Question: Which growth inhibition call does the source give for `CCCCC(=O)c1ccc(O)cc1` here?
Answer: inactive

Question: For `C[C@H](CO)N1C[C@H](C)[C@H](CN(C)Cc2ccc(C(F)(F)F)cc2)Oc2ccc(NS(=O)(=O)c3ccc(Cl)cc3)cc2C1=O`, which growth inhibition call is on record?
Answer: inactive

Question: `O=C(C[C@H]1CC[C@H]2[C@@H](COC[C@@H](O)CN2S(=O)(=O)c2ccc(Cl)cc2)O1)NCC1CCCCC1` was tested. Which growth inhibition call did it give?
Answer: inactive

Question: `CC(=O)c1ccccc1OC[C@@H](O)CN(CCO)CCO` was tested. Which growth inhibition call did it give?
Answer: inactive

Question: For `C[C@@H]1CCCCO[C@H](CN(C)Cc2ccc(C(F)(F)F)cc2)[C@H](C)CN([C@@H](C)CO)C(=O)c2cc(N(C)C)ccc2O1`, which growth inhibition call is on record?
Answer: inactive

Question: With `C[C@@H]1CN([C@H](C)CO)C(=O)Cc2cc(NC(=O)Nc3ccc4c(c3)OCO4)ccc2O[C@H]1CN(C)S(C)(=O)=O` as the compound, how does the growth inhibition call read?
Answer: inactive

Question: `NCCCC[C@@H](N)C(=O)N[C@@H](Cc1c[nH]c2ccccc12)C(=O)N[C@@H](CCCCN)C(=O)O` was tested. Which growth inhibition call did it give?
Answer: inactive

Question: How did the growth inhibition call turn out when `CO[C@@H](CN(C)C(=O)Nc1ccc(C(F)(F)F)cc1)[C@H](C)CN(Cc1ccccc1Cl)[C@H](C)CO` was run?
Answer: inactive

Question: How did the growth inhibition call turn out when `CN1C(=O)c2cc(NC(=O)C3CCC3)ccc2OC[C@H]2O[C@H](CC(=O)NCCc3ccncc3)CC[C@H]21` was run?
Answer: inactive

Question: How did the growth inhibition call turn out when `CC1(C)SC2C(NC(=O)C(N)c3ccc(O)cc3)C(=O)N2C1C(=O)O` (stereo not drawn) was run?
Answer: active

Question: `CN(C)[C@@H]1C(=O)[C@@H](C(N)=O)C(=O)[C@@]2(O)C(=O)[C@@H]3C(=O)c4c(O)c(NC(=O)CN5CCCC5)cc(F)c4C[C@H]3C[C@@H]12` was tested. Which growth inhibition call did it give?
Answer: active

Question: With `CCC1OC(=O)C(C)C(OC2CC(C)(OC)C(O)C(C)O2)C(C)C(OC2OC(C)CC(N(C)C)C2O)C(C)(O)CC(C)C(=O)C(C)C(O)C1(C)O.CCCCCCCCCCCCCCCCCC(=O)O` (stereo not drawn) as the compound, how does the growth inhibition call read?
Answer: inactive

Question: For `CCCC#Cc1ccc2c(c1)O[C@H](CN(C)Cc1ccc3c(c1)OCO3)[C@H](C)CN([C@@H](C)CO)S2(=O)=O`, which growth inhibition call is on record?
Answer: inactive

Question: Which growth inhibition call does the source give for `Cc1onc(-c2ccccc2)c1C#N` here?
Answer: inactive

Question: With `O=C(C[C@@H]1CC[C@@H]2[C@H](COC[C@H](O)CN2C(=O)Nc2ccc(Cl)c(Cl)c2)O1)NCc1ccc(Cl)c(Cl)c1` as the compound, how does the growth inhibition call read?
Answer: inactive

Question: Which growth inhibition call does the source give for `C[C@@H]1CN([C@H](C)CO)C(=O)c2cccc(NS(C)(=O)=O)c2O[C@H]1CN(C)Cc1ccc(C(=O)O)cc1` here?
Answer: inactive

Question: How did the growth inhibition call turn out when `C[C@@H]1CCCCO[C@@H](CN(C)Cc2ccc(C(=O)Nc3ccccc3N)cc2)[C@@H](C)CN([C@H](C)CO)C(=O)c2cc(NC(=O)c3ccccc3)ccc2O1` was run?
Answer: inactive

Question: Which growth inhibition call does the source give for `C[C@@H]1CN([C@H](C)CO)C(=O)c2cccc(NC(=O)c3cnccn3)c2O[C@@H]1CN(C)S(=O)(=O)c1ccc(F)cc1` here?
Answer: inactive

Question: Which growth inhibition call does the source give for `O=C(C[C@H]1CC[C@H]2[C@@H](COC[C@@H](O)CN2C(=O)Nc2ccc(C(F)(F)F)cc2)O1)NCCc1ccncc1` here?
Answer: active

Question: `C[C@H](CO)N1C[C@H](C)[C@H](CN(C)Cc2ccc(C(=O)Nc3ccccc3N)cc2)Oc2ccc(NC(=O)Nc3ccc(C(F)(F)F)cc3)cc2CC1=O` was tested. Which growth inhibition call did it give?
Answer: inactive

Question: For `C[C@@H]1CN([C@H](C)CO)C(=O)c2cc(NS(=O)(=O)c3ccc(F)cc3)ccc2O[C@H]1CN(C)S(=O)(=O)c1cccs1`, which growth inhibition call is on record?
Answer: inactive

Question: For `COc1cccnc1N`, which growth inhibition call is on record?
Answer: inactive

Question: Which growth inhibition call does the source give for `Cc1ccc(S(=O)(=O)N(C)C[C@H]2Oc3ccc(NC(=O)Nc4cccc5ccccc45)cc3C(=O)N([C@@H](C)CO)C[C@H]2C)cc1` here?
Answer: inactive

Question: How did the growth inhibition call turn out when `NC[C@@H]1CCCO1` was run?
Answer: inactive

Question: Which growth inhibition call does the source give for `CS(=O)(=O)N1CCn2cc(Cn3cncn3)nc2C1` here?
Answer: inactive

Question: For `Oc1cc(C2CCCCC2)cc(C2CCCCC2)c1`, which growth inhibition call is on record?
Answer: active

Question: For `COc1ccc2c3c([nH]c2c1)[C@@H](CO)N(C[C@]13CN(CCc2ccccc2)C1)C(=O)CN1CCOCC1`, which growth inhibition call is on record?
Answer: inactive

Question: With `COc1c(N2CCNC(C)C2)c(F)cc2c(=O)c(C(=O)O)cn(C3CC3)c12` (stereo not drawn) as the compound, how does the growth inhibition call read?
Answer: active

Question: For `CN(C)[C@@H]1C(=O)[C@@H](C(N)=O)C(=O)[C@@]2(O)C(=O)[C@H]3C(=O)c4c(O)cccc4C[C@H]3C[C@@H]12`, which growth inhibition call is on record?
Answer: inactive

Question: Which growth inhibition call does the source give for `O=C(O)CN(CCN(CC(=O)O)CC(=O)O)CC(=O)O` here?
Answer: inactive

Question: With `C[C@H](CO)N1C[C@H](C)[C@H](CN(C)CC2CC2)OCCCC[C@H](C)Oc2ccc(NC(=O)Nc3ccc(C(F)(F)F)cc3)cc2C1=O` as the compound, how does the growth inhibition call read?
Answer: inactive

Question: Which growth inhibition call does the source give for `C[C@@H]1CN([C@H](C)CO)C(=O)Cc2cc(NC(=O)CCC(F)(F)F)ccc2O[C@H]1CN(C)S(=O)(=O)c1cn(C)cn1` here?
Answer: inactive

Question: With `CO[C@@H]1CN(C)C(=O)c2cc(NS(=O)(=O)c3ccccc3C)ccc2OC[C@@H](C)N(S(C)(=O)=O)C[C@H]1C` as the compound, how does the growth inhibition call read?
Answer: inactive

Question: Which growth inhibition call does the source give for `CC(C)NC(=O)N(C)C[C@H]1Oc2ccc(NC(=O)Cc3ccccc3)cc2C(=O)N([C@H](C)CO)C[C@@H]1C` here?
Answer: inactive

Question: For `CNC(CC(C)C)C(=O)NC1C(=O)NC(CC(N)=O)C(=O)NC2C(=O)NC3C(=O)NC(C(=O)NC(C(=O)O)c4cc(O)cc(O)c4-c4cc3ccc4O)C(O)c3ccc(c(Cl)c3)Oc3cc2cc(c3OC2OC(CO)C(O)C(O)C2OC2CC(C)(N)C(O)C(C)O2)Oc2ccc(cc2Cl)C1O.Cl` (stereo not drawn), which growth inhibition call is on record?
Answer: active
